Among the test systems are SR leukemia; RPMI-8226 leukemia; OVCAR-8 ovarian; OVCAR-5 ovarian; OVCAR-4 ovarian; SK-OV-3 ovarian; IGROV1 ovarian; OVCAR-3 ovarian; HS 578T breast; NCI/ADR-RES ovarian.
Common to all, as to assay: NCI-60 one-dose screen, 48 h (100 = growth as untreated, 0 = no growth, -100 = all killed)
Common to all, as to settings: 10 µM unless noted

The panel holds about 83,000 compounds, 20% with a hit somewhere; the sample as a whole holds those more often.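 Compound tested at a single concentration for 48 hours in 96-well plates; a percent growth value below 10 was scored as active.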 Unmarked numbers belong to inactive results. The source made the active and inactive calls.

Regarding `O=C(Nc1ccc(N2CCOCC2)cc1)Nc1ccc2c(ccn2C(=O)c2cccc(F)c2)c1`, the growth was 71.8% in the assay with SR leukemia; 58.5% with RPMI-8226 leukemia; 58.3% in the assay on OVCAR-8 ovarian; 99.3% with OVCAR-5 ovarian; 82.6% with OVCAR-4 ovarian; 111% in the assay with SK-OV-3 ovarian. For the same compound, the growth in the assay on IGROV1 ovarian was 81%; in the assay on OVCAR-3 ovarian, 82.7%; with HS 578T breast it was 21.7%; with NCI/ADR-RES ovarian, 74.2%.
In the case of `O=C(CCCCCCNC(=O)C(O)(O)C(F)(F)F)Nc1ncc(-c2ccccc2)s1`, the growth was 10.9% with SR leukemia; 14.6% in the assay with RPMI-8226 leukemia; -2.23% (active) with OVCAR-8 ovarian; -0.912% (active) with OVCAR-5 ovarian; 18.9% in the assay on OVCAR-4 ovarian; -23.8% (active) with SK-OV-3 ovarian. Moreover, the growth in the assay on IGROV1 ovarian was -23.5% (active); in the assay on OVCAR-3 ovarian it was -43% (active); in the assay with HS 578T breast, 0.452% (active); in the assay with NCI/ADR-RES ovarian, 2.08% (active).
On to `O=C(Nc1ccccc1)Nc1nc2ccc([N+](=O)[O-])cc2[nH]1`, for which the growth in the assay on SR leukemia is 70.4%; with RPMI-8226 leukemia, 46.1%; in the assay with OVCAR-8 ovarian it was 66.9%; in the assay on OVCAR-5 ovarian, 75.2%; in the assay on OVCAR-4 ovarian, 23.5%; with SK-OV-3 ovarian, 73.4%. For the same compound, the growth was 45.9% in the assay with IGROV1 ovarian, 38.3% with OVCAR-3 ovarian, 75.5% in the assay with HS 578T breast and 69.1% in the assay on NCI/ADR-RES ovarian.
For `O=c1[nH][nH]c(-c2ccc(F)cc2)c1-c1nc2ccccc2s1`, the growth in the assay with SR leukemia was 103%; in the assay on RPMI-8226 leukemia, 97.4%; in the assay on OVCAR-8 ovarian, 100%; in the assay with OVCAR-5 ovarian, 95.9%; in the assay with OVCAR-4 ovarian, 106%; in the assay with SK-OV-3 ovarian it was 88.6%. For the same compound, the growth in the assay with IGROV1 ovarian is 86.8%; in the assay with OVCAR-3 ovarian it was 108%; in the assay on HS 578T breast, 96.9%; in the assay with NCI/ADR-RES ovarian, 86.8%.
As for `C=C(C)[C@@H]1CC[C@]2(C(=O)N3CCN(C)CC3)CC[C@]3(C)[C@H](CC[C@@H]4[C@@]5(C)CC[C@H](OP(=O)(OCC)OCC)C(C)(C)[C@@H]5CC[C@]43C)[C@@H]12`, the growth in the assay with SR leukemia was -26.6% (active); in the assay on RPMI-8226 leukemia it was 35.2%; in the assay on OVCAR-8 ovarian, 84.3%; in the assay on OVCAR-5 ovarian it was 105%; in the assay with OVCAR-4 ovarian, 91.2%; in the assay on SK-OV-3 ovarian, 104%. Moreover, the growth in the assay on IGROV1 ovarian was 92.9%; in the assay on OVCAR-3 ovarian, 100%; with HS 578T breast, 87.6%; with NCI/ADR-RES ovarian, 82.4%.
In the case of `O=C(CSc1nc2ccccc2c(=O)n1-c1ccccc1)N/N=C/c1ccc(Oc2ccc(Cl)cc2)cc1`, the growth in the assay with SR leukemia was 70.3%; in the assay with RPMI-8226 leukemia, 73.3%; in the assay with OVCAR-8 ovarian, 59.2%; in the assay on OVCAR-5 ovarian, 81.5%; in the assay with OVCAR-4 ovarian it was 73.7%; in the assay with SK-OV-3 ovarian, 83.2%. Moreover, the growth in the assay on IGROV1 ovarian is 49.1%; in the assay on OVCAR-3 ovarian, 111%; in the assay on HS 578T breast it was 58.9%; in the assay with NCI/ADR-RES ovarian, 52.7%.
For `O=C(CSc1nc2ccccc2c(=O)n1-c1ccccc1)N/N=C/c1ccc(Oc2ccc(Br)cc2)cc1`, the growth in the assay on SR leukemia was 73.4%; with RPMI-8226 leukemia it was 68.3%; with OVCAR-8 ovarian, 63.3%; in the assay with OVCAR-5 ovarian, 94%; in the assay with OVCAR-4 ovarian it was 81.7%; in the assay on SK-OV-3 ovarian it was 84.5%. The growth in the assay on IGROV1 ovarian was 65.6%; in the assay with OVCAR-3 ovarian, 117%; in the assay on HS 578T breast, 60.8%; with NCI/ADR-RES ovarian, 55.2%.
Regarding `C#Cc1cc(C(=O)Nc2ccc(CNCCN3CCOCC3)c(C(F)(F)F)c2)ccc1C`, the growth was 67.8% with SR leukemia; 74.5% in the assay on RPMI-8226 leukemia; 105% in the assay on OVCAR-8 ovarian; 98.6% in the assay with OVCAR-5 ovarian; 79.1% with OVCAR-4 ovarian; 94.1% with SK-OV-3 ovarian. Also, the growth in the assay with IGROV1 ovarian was 101%; in the assay on OVCAR-3 ovarian, 94.1%; with HS 578T breast it was 81.4%; in the assay with NCI/ADR-RES ovarian, 94.3%.
Take `COc1ccccc1Cn1cc(C#N)c(N)c1C(=O)c1ccc(Br)cc1`: the growth is 112% in the assay on SR leukemia; 93.7% in the assay on RPMI-8226 leukemia; 98.3% in the assay with OVCAR-8 ovarian; 104% with OVCAR-5 ovarian; 73.8% with OVCAR-4 ovarian; 107% in the assay with SK-OV-3 ovarian. Also, the growth in the assay on IGROV1 ovarian is 91.6%; in the assay on OVCAR-3 ovarian, 104%; in the assay with HS 578T breast, 94.4%; in the assay with NCI/ADR-RES ovarian, 93.6%.
For the compound `Cc1ccc2c(n1)C(=O)C(Cl)=C(Nc1cccc(C(=O)OC(C)(C)C)c1)C2=O`, the growth in the assay with SR leukemia was 5.81% (active); in the assay with RPMI-8226 leukemia, 28%; with OVCAR-8 ovarian it was 87.3%; with OVCAR-5 ovarian it was 130%; in the assay on OVCAR-4 ovarian it was 65.7%; in the assay on SK-OV-3 ovarian, 97.2%. Besides, the growth with IGROV1 ovarian is 88.2%; in the assay on OVCAR-3 ovarian it was 37.5%; in the assay on HS 578T breast, 102%; in the assay on NCI/ADR-RES ovarian, 93.9%.
As to `Cn1cc(-c2nnc(N)nc2-c2c[nH]c3ccc(Br)cc23)c2cc(Br)ccc21`, the growth is 78.4% in the assay with SR leukemia; 109% with RPMI-8226 leukemia; 104% in the assay with OVCAR-8 ovarian; 120% in the assay on OVCAR-5 ovarian; 98.6% with OVCAR-4 ovarian; 111% with SK-OV-3 ovarian. Further, the growth in the assay with IGROV1 ovarian was 107%; in the assay with OVCAR-3 ovarian, 108%; with HS 578T breast it was 91.4%; in the assay with NCI/ADR-RES ovarian it was 110%.
For `CCN(CC)CCOc1ccc(C(=C(c2ccccc2)C2CCCC2)c2ccc(OCCN(CC)CC)cc2)cc1`, the growth was -5.92% (active) in the assay with SR leukemia; -30.8% (active) in the assay on RPMI-8226 leukemia; 40.5% in the assay with OVCAR-8 ovarian; 38.5% in the assay with OVCAR-5 ovarian; 34.7% with OVCAR-4 ovarian; 21.2% with SK-OV-3 ovarian. The growth was -40.4% (active) in the assay on IGROV1 ovarian, 16.9% in the assay on OVCAR-3 ovarian, 12.8% with HS 578T breast and 97.1% in the assay on NCI/ADR-RES ovarian.
Regarding `CC1=C(C)C(=O)C(Nc2ccc(C)c(C)c2)=C(Br)C1=O`, the growth was 43.6% with SR leukemia; 29.8% with RPMI-8226 leukemia; 100% in the assay on OVCAR-8 ovarian; 111% in the assay with OVCAR-5 ovarian; 55.1% in the assay with OVCAR-4 ovarian; 100% in the assay on SK-OV-3 ovarian. The growth was 90.9% in the assay on IGROV1 ovarian, 109% in the assay on OVCAR-3 ovarian, 97.4% with HS 578T breast and 82.7% with NCI/ADR-RES ovarian.

For the origin of these results see PubChem BioAssay (NCI).
